Where “and” joins values, the source holds several entries; their conditions need not be identical. Identical values can stand only once. Inconclusive results are not listed. A call without a number means that no potency is given here. Calls of active or inactive are those of the source. Unless noted, calls come from the whole dose curve.
What was measured:
[1] = molecular target: Ubiquitin carboxyl-terminal hydrolase 1 (Homo sapiens) (UniProt O94782); assay: Inhibitors of USP1/UAF1: Pilot qHTS (AID 504865; active = well fitted inhibition curve with a large enough effect;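 note: rhodamine fluorescence freed from ubiquitin-rhodamine substrate followed over time; top concentration of the series differs between compounds; nearly all actives have a fitted effect of over 35% in size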); conditions: purified USP1/UAF1, Ub-rhodamine cleavage fluorescence; series mostly up to 114 µM
Ubiquitin carboxyl-terminal hydrolase 1 (Homo sapiens), sequence (O94782 whole entry, looked up): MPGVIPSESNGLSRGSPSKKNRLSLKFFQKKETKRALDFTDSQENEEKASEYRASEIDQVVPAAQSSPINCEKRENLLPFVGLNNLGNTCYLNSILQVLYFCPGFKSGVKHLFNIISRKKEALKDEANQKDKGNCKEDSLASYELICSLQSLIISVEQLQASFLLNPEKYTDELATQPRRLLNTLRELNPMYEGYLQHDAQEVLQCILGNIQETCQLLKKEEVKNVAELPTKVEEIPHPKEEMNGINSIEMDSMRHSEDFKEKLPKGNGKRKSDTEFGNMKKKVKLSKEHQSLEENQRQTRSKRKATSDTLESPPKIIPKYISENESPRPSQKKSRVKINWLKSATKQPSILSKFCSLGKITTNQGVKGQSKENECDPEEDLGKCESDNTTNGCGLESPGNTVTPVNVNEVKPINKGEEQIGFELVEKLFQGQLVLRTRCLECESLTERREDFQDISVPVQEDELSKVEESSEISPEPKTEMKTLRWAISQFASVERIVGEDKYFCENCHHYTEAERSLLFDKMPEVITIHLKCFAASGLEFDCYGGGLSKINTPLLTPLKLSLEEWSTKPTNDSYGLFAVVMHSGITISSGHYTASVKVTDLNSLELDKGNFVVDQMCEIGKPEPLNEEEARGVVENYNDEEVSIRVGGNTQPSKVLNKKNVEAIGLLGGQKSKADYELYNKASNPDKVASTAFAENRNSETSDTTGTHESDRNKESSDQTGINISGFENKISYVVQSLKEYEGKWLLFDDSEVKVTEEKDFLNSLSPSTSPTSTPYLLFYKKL
Summary of the method: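 Deubiquitinase activity followed as kinetic rhodamine fluorescence release from 150 nM Ub-Rho. 1 nM USP1/UAF1 with compound, after 15 min room-temperature preincubation, in HEPES pH 7.8 buffer containing TCEP, EDTA, BSA and Tween-20.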

[2] = molecular target: Estrogen receptor (Homo sapiens) (UniProt P03372); assay: qHTS assay for small molecule agonists of estrogen receptor alpha signaling (AID 588514); conditions: ER-alpha-UAS-bla HEK293, beta-lactamase ratio, 18 h, percent of full estradiol response, vehicle zero; series mostly up to 76.8 µM; note: nearly all actives have a fitted effect of over 70% in size
Estrogen receptor (Homo sapiens), sequence (P03372 whole entry, looked up): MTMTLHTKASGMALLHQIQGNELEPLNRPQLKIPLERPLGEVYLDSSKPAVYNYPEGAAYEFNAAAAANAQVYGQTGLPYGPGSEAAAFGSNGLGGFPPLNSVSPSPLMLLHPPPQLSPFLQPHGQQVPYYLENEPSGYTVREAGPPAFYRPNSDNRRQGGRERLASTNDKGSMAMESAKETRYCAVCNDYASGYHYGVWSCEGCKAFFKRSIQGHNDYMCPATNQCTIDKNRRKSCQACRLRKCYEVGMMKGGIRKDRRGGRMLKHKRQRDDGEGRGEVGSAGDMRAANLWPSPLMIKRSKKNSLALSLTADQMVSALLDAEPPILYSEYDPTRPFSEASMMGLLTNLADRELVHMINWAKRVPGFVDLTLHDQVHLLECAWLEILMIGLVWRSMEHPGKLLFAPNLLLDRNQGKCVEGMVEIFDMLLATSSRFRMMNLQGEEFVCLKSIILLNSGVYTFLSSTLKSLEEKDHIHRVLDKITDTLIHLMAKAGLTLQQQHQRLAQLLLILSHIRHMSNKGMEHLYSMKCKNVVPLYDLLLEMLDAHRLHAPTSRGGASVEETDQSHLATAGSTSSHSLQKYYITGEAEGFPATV
Summary of the method: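 ER-alpha-UAS-bla GripTite HEK 293 cells in medium with 2% charcoal/dextran-treated FBS were treated with compound titrations at 37 C for 18 hrs; beta-lactamase reporter read by CCF4 fluorescence after 2 hrs at RT.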

[3] = molecular target: Peroxisome proliferator-activated receptor gamma (Homo sapiens) (UniProt P37231); assay: qHTS assay for small molecule agonists of peroxisome proliferator-activated receptor gamma signaling (AID 588536; active = well fitted curve in the direction sought with a large enough effect in the signal ratio, with a control signal flat, not every such curve was filed as active; the % refers to the signal ratio); conditions: HEK293 PPARg-UAS-bla, beta-lactamase ratio, 16 h, percent of rosiglitazone response, DMSO as zero; series mostly up to 76.7 µM
Peroxisome proliferator-activated receptor gamma (Homo sapiens), sequence (P37231 whole entry, looked up): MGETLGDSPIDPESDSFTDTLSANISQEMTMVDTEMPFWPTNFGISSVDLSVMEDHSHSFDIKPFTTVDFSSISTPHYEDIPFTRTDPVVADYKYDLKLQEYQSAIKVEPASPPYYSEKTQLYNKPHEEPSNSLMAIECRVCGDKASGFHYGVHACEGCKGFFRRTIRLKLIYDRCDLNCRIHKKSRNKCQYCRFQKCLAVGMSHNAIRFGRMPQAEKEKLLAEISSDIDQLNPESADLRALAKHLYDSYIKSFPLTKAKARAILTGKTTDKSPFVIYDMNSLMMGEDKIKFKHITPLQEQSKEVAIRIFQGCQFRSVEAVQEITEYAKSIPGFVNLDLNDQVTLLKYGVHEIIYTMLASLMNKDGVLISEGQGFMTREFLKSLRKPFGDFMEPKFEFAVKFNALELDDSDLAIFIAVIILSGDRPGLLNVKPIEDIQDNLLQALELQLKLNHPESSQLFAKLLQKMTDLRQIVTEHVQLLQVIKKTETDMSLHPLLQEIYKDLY
Summary of the method: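 PPAR-gamma-UAS-bla HEK293 cells in medium with 1% charcoal/dextran-treated FBS were exposed to compounds for 16 h at 37 C. Beta-lactamase activity was read with CCF4 substrate (405 nm excitation, 460/530 nm emission).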

[4] = molecular target: Peroxisome proliferator-activated receptor gamma (Homo sapiens) (UniProt P37231); assay: qHTS assay for small molecule antagonists of peroxisome proliferator-activated receptor gamma signaling (AID 588537; active = well fitted inhibition curve with a large enough effect in the signal ratio, with a control signal flat, not every such curve was filed as active; the % refers to the signal ratio;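 note: reporter cells co-stimulated with 50 nM rosiglitazone agonist during compound treatment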); conditions: HEK293 PPARg-UAS-bla, beta-lactamase ratio, antagonist mode; series mostly up to 76.8 µM
Summary of the method: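 Step one: plate 3000 HEK293 UAS-bla cells per well in medium with 1% stripped serum and hold 6-6.5 h at 37 C. Step two: add compound and 50 nM agonist for 16 h. Step three: CCF4 loading, fluorescence read.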

[5] = molecular target: Vitamin D3 receptor (Homo sapiens) (UniProt P11473); assay: qHTS assay for small molecule antagonists of vitamin D receptor signaling (AID 588541); conditions: HEK293T VDR-UAS-bla, beta-lactamase ratio, antagonist mode; series mostly up to 76.7 µM;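 note: receptor activated by calcitriol during compound treatment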
Vitamin D3 receptor (Homo sapiens), sequence (P11473 whole entry, looked up): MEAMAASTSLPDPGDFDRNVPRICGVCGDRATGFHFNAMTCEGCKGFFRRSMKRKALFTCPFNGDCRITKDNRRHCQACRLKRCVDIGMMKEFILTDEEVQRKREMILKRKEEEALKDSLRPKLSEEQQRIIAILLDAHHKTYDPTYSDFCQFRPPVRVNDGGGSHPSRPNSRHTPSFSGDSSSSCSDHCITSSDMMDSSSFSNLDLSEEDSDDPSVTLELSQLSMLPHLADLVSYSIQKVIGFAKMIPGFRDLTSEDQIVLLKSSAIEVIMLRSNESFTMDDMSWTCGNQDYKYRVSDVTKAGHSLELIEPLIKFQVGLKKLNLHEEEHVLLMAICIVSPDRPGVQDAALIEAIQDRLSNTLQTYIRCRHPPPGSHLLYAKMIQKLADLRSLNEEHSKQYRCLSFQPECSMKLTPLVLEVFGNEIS
Summary of the method: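 VDR-UAS-bla HEK293T cells in 2% charcoal-stripped FBS were stimulated with 1-alpha,25-dihydroxyvitamin D3 (3 nM final) plus compound for 16 h at 37 C. The beta-lactamase CCF4 readout was normalized to 50 nM agonist and DMSO, and Hill fits gave IC50.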

[6] = molecular target: Vitamin D3 receptor (Homo sapiens) (UniProt P11473); assay: qHTS assay for small molecule agonists of vitamin D receptor signaling (AID 588543); conditions: HEK293T VDR-UAS-bla, beta-lactamase ratio, 16 h; series mostly up to 76.8 µM
Summary of the method: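 Agonist-mode beta-lactamase reporter: HEK293T VDR-UAS-bla cells in charcoal-stripped 2% FBS, compound series 16 h 37 C, CCF4 2 h RT. EC50 from Hill fit, scaled against DMSO and 50 nM calcitriol control.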

[7] = qHTS assay for small molecule agonists of retinoid X receptor alpha signaling (AID 588544); conditions: HEK293T RXRa-UAS-bla, beta-lactamase reporter, 18 h; 530 nm emission
[8] = molecular target: Retinoic acid receptor RXR-alpha (Homo sapiens) (UniProt P19793); assay: as above; conditions: HEK293T RXRa-UAS-bla, beta-lactamase reporter, 18 h; series mostly up to 76.7 µM
Retinoic acid receptor RXR-alpha (Homo sapiens), sequence (P19793 whole entry, looked up): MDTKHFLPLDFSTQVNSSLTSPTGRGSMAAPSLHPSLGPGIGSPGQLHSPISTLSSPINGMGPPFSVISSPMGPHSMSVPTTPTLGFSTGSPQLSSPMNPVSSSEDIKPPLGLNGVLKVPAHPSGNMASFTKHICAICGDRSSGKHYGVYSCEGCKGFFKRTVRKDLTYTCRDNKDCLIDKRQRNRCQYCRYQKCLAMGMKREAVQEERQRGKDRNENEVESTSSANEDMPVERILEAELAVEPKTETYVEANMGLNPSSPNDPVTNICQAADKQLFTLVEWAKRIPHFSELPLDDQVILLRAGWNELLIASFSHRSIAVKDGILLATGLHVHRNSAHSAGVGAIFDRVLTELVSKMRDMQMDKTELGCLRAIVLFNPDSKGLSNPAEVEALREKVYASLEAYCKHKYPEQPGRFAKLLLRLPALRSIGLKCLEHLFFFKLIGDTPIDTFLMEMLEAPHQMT

[9] = molecular target: Thyroid hormone receptor beta (Homo sapiens) (UniProt P10828); assay: qHTS assay for small molecule agonists of thyroid hormone receptor beta signaling (AID 588545); conditions: TR-UAS-bla GripTite HEK 293, beta-lactamase ratio, agonist mode, 18 h, percent of T3 response, DMSO as zero; series mostly up to 76.7 µM
Thyroid hormone receptor beta (Homo sapiens), sequence (P10828 whole entry, looked up): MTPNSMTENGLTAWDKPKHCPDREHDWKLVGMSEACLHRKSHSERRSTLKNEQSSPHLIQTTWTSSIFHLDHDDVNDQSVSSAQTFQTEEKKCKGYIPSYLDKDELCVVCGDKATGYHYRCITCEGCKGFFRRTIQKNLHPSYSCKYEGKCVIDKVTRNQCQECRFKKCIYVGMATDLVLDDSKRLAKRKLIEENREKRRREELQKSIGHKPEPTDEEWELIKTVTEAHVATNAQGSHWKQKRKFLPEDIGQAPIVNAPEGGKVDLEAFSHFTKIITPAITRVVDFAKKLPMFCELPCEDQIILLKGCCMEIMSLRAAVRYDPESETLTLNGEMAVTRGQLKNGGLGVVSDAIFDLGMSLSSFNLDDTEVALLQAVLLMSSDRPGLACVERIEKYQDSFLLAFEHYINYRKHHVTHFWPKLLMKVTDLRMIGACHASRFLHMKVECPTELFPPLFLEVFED
Summary of the method: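 Compounds were tested as agonists in TR-UAS-bla-GripTite HEK 293 cells. After 18 hrs at 37 C, CCF4 substrate was added and fluorescence read after 2 hrs at room temperature.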

[10] = qHTS assay for small molecule antagonists of retinoid X receptor alpha signaling (AID 588546; active = well fitted inhibition curve with a large enough effect in the signal ratio, with a control signal flat, not every such curve was filed as active; the % refers to the signal ratio;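 note: cells stimulated with 9-cis-retinoic acid as agonist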); conditions: HEK293T RXRa-UAS-bla, beta-lactamase ratio, antagonist mode; measured here: W530 green channel, cytotoxicity proxy
Summary of the method: (§1)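 Beta-lactamase reporter inhibition, read as CCF4 fluorescence ratio (ex 405, em 460/530 nm) after 2 h at RT. HEK293T UAS-bla cells, 2500/well, were stimulated with 9-cis-RA at 500 or 100 nM final alongside test compound for 18 h at 37 C.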

[11] = molecular target: Retinoic acid receptor RXR-alpha (Homo sapiens) (UniProt P19793); assay: as above; conditions: HEK293T RXRa-UAS-bla, beta-lactamase ratio, antagonist mode
Summary of the method: as §1

[12] = molecular target: Estrogen receptor (Homo sapiens) (UniProt P03372); assay: qHTS assay for small molecule antagonists of estrogen receptor alpha signaling (AID 588513; active = well fitted curve in the direction sought with a large enough effect in the signal ratio, with a control signal flat, not every such curve was filed as active; the % refers to the signal ratio); conditions: ER-alpha-UAS-bla HEK293, beta-lactamase ratio, antagonist mode; series mostly up to 76.9 µM
Summary of the method: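 Antagonist mode: inhibition of 0.5 nM 17-beta-estradiol-driven beta-lactamase reporter in HEK 293 ER-alpha-UAS-bla cells, 18 h at 37C, CCF4 readout after 2 h at RT. Normalised to estradiol and DMSO; titration fitted to Hill.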

[13] = molecular target: Glucocorticoid receptor (Homo sapiens) (UniProt P04150); assay: qHTS assay for small molecule agonists of glucocorticoid receptor signaling (AID 588532; active = well fitted curve in the direction sought with a large enough effect in the signal ratio, with a control signal flat; the % refers to the signal ratio); conditions: HeLa MMTV-bla, beta-lactamase ratio, agonist, 18 h; stronger effect = higher value; percent of dexamethasone control, DMSO zero
Glucocorticoid receptor (Homo sapiens), sequence (P04150 whole entry, looked up): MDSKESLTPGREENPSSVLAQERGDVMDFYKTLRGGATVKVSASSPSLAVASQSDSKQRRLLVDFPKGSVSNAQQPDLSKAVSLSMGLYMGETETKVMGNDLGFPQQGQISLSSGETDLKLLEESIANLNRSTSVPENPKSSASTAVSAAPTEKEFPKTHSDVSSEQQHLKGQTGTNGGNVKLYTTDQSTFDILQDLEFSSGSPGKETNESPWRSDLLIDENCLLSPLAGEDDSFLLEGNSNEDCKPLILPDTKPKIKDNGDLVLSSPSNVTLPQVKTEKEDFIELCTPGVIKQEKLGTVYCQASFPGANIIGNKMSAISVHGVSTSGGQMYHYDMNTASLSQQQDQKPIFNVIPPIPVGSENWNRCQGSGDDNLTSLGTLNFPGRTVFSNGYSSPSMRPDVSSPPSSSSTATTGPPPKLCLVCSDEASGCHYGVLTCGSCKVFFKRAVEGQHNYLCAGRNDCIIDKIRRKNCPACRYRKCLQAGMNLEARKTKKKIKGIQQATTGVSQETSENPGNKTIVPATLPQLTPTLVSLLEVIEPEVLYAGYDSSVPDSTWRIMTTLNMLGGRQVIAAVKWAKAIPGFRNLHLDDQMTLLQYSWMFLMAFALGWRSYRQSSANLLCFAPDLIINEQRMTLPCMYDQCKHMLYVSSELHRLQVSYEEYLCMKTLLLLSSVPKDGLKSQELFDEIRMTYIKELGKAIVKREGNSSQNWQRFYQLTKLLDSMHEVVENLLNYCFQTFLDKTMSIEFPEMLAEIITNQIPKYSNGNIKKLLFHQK
Summary of the method: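 MMTV-bla HeLa beta-lactamase reporter cells in 1% charcoal/dextran FBS medium, compounds up to 92 uM for 18 h at 37 C, CCF4 readout; normalized to 0.1 uM dexamethasone (100%), EC50 and efficacy from Hill fits.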

[14] = molecular target: Glucocorticoid receptor (Homo sapiens) (UniProt P04150); assay: qHTS assay for small molecule antagonists of glucocorticoid receptor signaling (AID 588533; active = well fitted inhibition curve with a large enough effect in the signal ratio, with a control signal flat, not every such curve was filed as active; the % refers to the signal ratio); conditions: HeLa MMTV-bla, GRE beta-lactamase ratio, antagonist mode, 18 h; series mostly up to 76.8 µM
Summary of the method: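 Antagonist-mode qHTS: compound titrations added to GRE-bla HeLa cells, then dexamethasone 2 nM final; 18 h, 37 C. CCF4 FRET fluorescence normalized to dexamethasone and DMSO; IC50 from Hill fit.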

[15] = molecular target: DNA dC->dU-editing enzyme APOBEC-3G (Homo sapiens) (UniProt Q9HC16); assay: qHTS for inhibitors of Vif-A3G interactions: Validation (AID 588379; active = well fitted inhibition curve with a large enough effect); conditions: Vif-A3G protein interaction assay; series mostly up to 46.1 µM
Summary of the method: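 HeLa cells stably expressing Vif and A3G-eYFP, 700 cells/well, incubated overnight at 37 deg C, then exposed to compound overnight at 37 deg C. Inhibition of Vif-mediated degradation read as increased yellow fluorescence (Ex 488/Em 500-530) by laser-scanning cytometry.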

[16] = qHTS assay for small molecule antagonists of peroxisome proliferator-activated receptor delta signaling (AID 588535; active = well fitted inhibition curve with a large enough effect in the signal ratio, with a control signal flat, not every such curve was filed as active; the % refers to the signal ratio;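 for max response: cells co-treated with a PPAR-delta agonist as stimulator during compound exposure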); conditions: HEK293T PPARd-UAS-bla, beta-lactamase FRET ratio, 18 h; 460 nm channel
Summary of the method: (§2)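 Cells were seeded at 4000 per well in assay medium containing 2% charcoal/dextran FBS and held 5 hrs at 37 C. Compounds were then added for 18 hrs. CCF4 substrate was applied for 2 hrs at room temperature before fluorescence reading.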

[17] = molecular target: Peroxisome proliferator-activated receptor delta (Homo sapiens) (UniProt Q03181); assay: as above; conditions: HEK293T PPARd-UAS-bla, beta-lactamase FRET ratio, 18 h; series mostly up to 76.7 µM
Peroxisome proliferator-activated receptor delta (Homo sapiens), sequence (Q03181 whole entry, looked up): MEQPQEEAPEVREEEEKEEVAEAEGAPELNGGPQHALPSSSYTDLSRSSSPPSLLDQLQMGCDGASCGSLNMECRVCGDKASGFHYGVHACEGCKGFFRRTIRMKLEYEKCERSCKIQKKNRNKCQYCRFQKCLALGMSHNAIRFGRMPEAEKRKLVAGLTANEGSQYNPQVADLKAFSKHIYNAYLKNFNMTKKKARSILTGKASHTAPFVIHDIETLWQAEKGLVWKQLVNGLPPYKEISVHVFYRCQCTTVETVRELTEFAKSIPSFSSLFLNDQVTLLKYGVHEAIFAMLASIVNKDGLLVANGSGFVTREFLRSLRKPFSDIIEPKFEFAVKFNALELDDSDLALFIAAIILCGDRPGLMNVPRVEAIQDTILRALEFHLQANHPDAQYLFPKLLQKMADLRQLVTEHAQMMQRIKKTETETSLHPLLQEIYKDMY
Summary of the method: as §2

[18] = molecular target: Bile acid receptor (Homo sapiens) (UniProt Q96RI1); assay: qHTS assay for small molecule antagonists of farnesoid X receptor signaling (AID 588526); conditions: HEK293T FXR-UAS-bla, beta-lactamase ratio, antagonist mode; series mostly up to 76.7 µM
Bile acid receptor (Homo sapiens), sequence (Q96RI1 whole entry, looked up): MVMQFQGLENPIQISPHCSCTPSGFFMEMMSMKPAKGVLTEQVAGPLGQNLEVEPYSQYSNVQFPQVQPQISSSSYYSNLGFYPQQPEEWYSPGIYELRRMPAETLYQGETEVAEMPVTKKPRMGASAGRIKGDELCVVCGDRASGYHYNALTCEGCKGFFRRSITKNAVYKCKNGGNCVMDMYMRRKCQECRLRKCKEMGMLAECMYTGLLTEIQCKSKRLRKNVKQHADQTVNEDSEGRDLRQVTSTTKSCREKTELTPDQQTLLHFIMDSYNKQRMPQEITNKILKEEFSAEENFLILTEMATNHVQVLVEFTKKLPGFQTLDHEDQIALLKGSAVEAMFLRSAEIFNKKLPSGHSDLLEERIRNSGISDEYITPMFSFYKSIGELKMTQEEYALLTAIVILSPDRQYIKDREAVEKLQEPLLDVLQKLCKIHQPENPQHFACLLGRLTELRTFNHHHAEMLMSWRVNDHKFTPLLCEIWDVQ
Summary of the method: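 Antagonist mode: titrated compounds tested against chenodeoxycholic acid stimulation (normalized to 50 uM CDCA and DMSO) in GeneBLAzer HEK293T cells for 16 h. Beta-lactamase read by CCF4 fluorescence; IC50 from Hill fits.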

SMILES | Potency [1] | outcome [2] | outcome [3] | outcome [4] | outcome [5] | outcome [6] | max response [7] | outcome [8] | outcome [9] | max response [10] | max response [11] | outcome [12] | activation [13] | outcome [14] | outcome [15] | max response [16] | outcome [17] | outcome [18]
OC[C@@H](O)[C@@H](O)[C@H](O)[C@H](O)CO | inactive | inactive | inactive | inactive | inactive | inactive | -0.766% | inactive | inactive | -16.3% | 13.9% (inactive) |  |  |  |  |  |  | 
CC(=O)Nc1ccc(C(=O)O)cc1 | inactive | inactive | inactive | inactive |  |  | -5.85% | inactive | inactive | -6.58% | 1.7% (inactive) | inactive | -0.936% (inactive) | inactive |  |  |  | 
O=C(O)CCCCC1CCSS1 (stereo not drawn) | inactive | inactive | inactive | inactive | inactive | inactive |  |  | inactive | -14.4% | -5.4% (inactive) | inactive | -0.0197% (inactive) and 20% (inactive) | inactive | inactive | 4.26% | inactive | 
CC1CC(OC(=O)c2ccccc2O)CC(C)(C)C1 (stereo not drawn) | inactive |  | inactive |  |  |  |  |  | inactive | -9.52% | 14.2% (inactive) |  | 2.49% (inactive) | inactive |  | 23.9% | inactive | 
CC(=O)Nc1cccc(O)c1 | inactive | inactive | inactive |  |  |  | 11% | inactive | inactive | -5.06% | 5.72% (inactive) | inactive |  |  |  |  |  | 
CC(=O)Nc1ccccc1 | inactive | inactive | inactive | inactive | inactive | inactive | -17.4% | inactive | inactive | -2.29% | -0.837% (inactive) | inactive | -0.909% (inactive) | inactive |  | 17.1% | inactive | inactive

Source: PubChem BioAssay (NCATS)
